This note sets out measurements from PubChem BioAssay.

Structures are written as SMILES. A number with no mark means an inactive call. The source made the active and inactive calls.

One assay is described as follows: plasmodial surface anion channel blockers, osmotic lysis – cell-based, P. falciparum Indochina, OD700, 1 h, primary screen (AID 1154). Conditions: P. falciparum Indochina infected RBC osmotic lysis, higher = more signal, called active from +8 up or from −8 down.
Take `CCCCCCCCCC(O)C1C=CC2C(=O)N(c3ccccc3)C(=O)C2N1Nc1cc(OC)c(OC)c(OC)c1` (stereo not drawn): the z-score was 7.78. Take `COc1cc(OC)c(C(O)C2C=CC3C(=O)N(Cc4ccccc4)C(=O)C3N2n2cnnc2)cc1Br` (stereo not drawn): the z-score is -0.0011. For the compound `O=C1O[C@@H](c2ccccc2)[C@@H](c2ccccc2)N2[C@@H](c3ccc(OCCO)cc3)[C@]3(C(=O)Nc4ccc(C#CC5=CCCCC5)cc43)[C@@H](C(=O)NC[C@H](O)c3ccccc3)[C@H]12`, the z-score was 1.96. `CC(C)[Si](C#CCCCC#N)(O[C@H](c1ccccc1)c1cn(Cc2ccccc2)nn1)C(C)C`: the z-score was 1.05.

`CC1=C2[C@@H](CCc3ccccc3)OB(O)C[C@@H]2[C@@H]2C(=O)N(C)C(=O)[C@@H]2C1`: the z-score is 1.45.

Take `COc1ccc([Si](C)(C)[C@H]2[C@H](CC(=O)N(CCO)Cc3ccccc3)O[C@@]3(C(=O)N(C)c4c(Br)cc(C)cc43)[C@@H]2C)cc1`: the z-score is 18.4 (active).

With `C=CC[C@@]1(C(=O)NCCCOC)N=C(c2ccc(OCCCO)cc2)O[C@@H]1c1ccccc1N=[N+]=[N-]`, the z-score is 30.7 (active). On the same count and under the same terms, under `COC(=O)C(CC#Cc1ccc2c(c1)[C@]1(C(=O)N2)[C@H](c2ccc(O)cc2)N2[C@H](c3ccccc3)[C@H](c3ccccc3)OC(=O)[C@H]2[C@@H]1C(=O)NC[C@H](O)c1ccccc1)C(=O)OC` stands 1.13; under `COc1ccc([Si](C)(C)[C@H]2[C@H](CC(=O)N3Cc4ccccc4C[C@H]3CO)O[C@@]3(C(=O)N(Cc4ccc(N5CCOC5=O)cc4)c4ccccc43)[C@@H]2C)cc1`, 8.34 (active); under `COC(=O)c1c(CC[C@@H](CO)NC(=O)N[C@@H](C)Cn2cc(-c3ccccn3)nn2)oc(C(C)=O)c1C(=O)OC`, 1.71. The same measure, in the same setting: then `COCC(=C=CC[C@H](O)c1ccc(OCCO)cc1)CCO`, with 9.25 (active); and `N[C@@H](Cc1ccccc1)C(=O)NCc1cn(Cc2ccccc2)nn1`, with -0.39. The same measure, in the same setting: then `CCOC(=O)C[C@H]1[C@H](OC(=O)Cc2ccc3c(c2)OCO3)[C@@H](NC(=O)c2ccc3ccccc3n2)c2cc(OCCCO)ccc2N1C(=O)c1ccccc1`, with 8.88 (active); and `CC(CO)N1C(=O)[C@]2(C)C3C(=O)OCCC/C=C\[C@H]3OC23C=CCN(c2ccc(Cl)cc2)C(=O)[C@@H]13` (stereo partly drawn), with 0.423; and `CC(=O)NCCCC[C@@H]1NC(=O)[C@@H]2C[C@H](C(=O)NCCCCCN)[C@H](c3ccc(O)cc3)N2C1=O`, with 1.46.

As to `COC(=O)[C@@]1(Cc2ccccc2)[C@H]2c3cc(C(=O)N(C)C)n(Cc4ccc(C)o4)c3C[C@H]2CN1C(=O)c1ccccc1`, the z-score was 2.55. `CCCC[C@@H](O)C1=C(COc2ccccc2)C[C@H]2C(=O)N(Cc3ccccc3)C(=O)[C@H]2[C@H]1CO`: the z-score was 13.9 (active).

For `COC(=O)C1(CC(C)C)C=C2C(=C(c3ccccc3)C(=O)C2C)CN1` (stereo not drawn), the z-score was 1.28. For `COc1ccc(CCNC(=O)[C@@]2(c3ccc([N+](=O)[O-])cc3)CC(=O)N(C3CCCCC3)[C@@H]2c2ccc(CO)cc2)cc1`, the z-score is 0.965. As to `COCCCNC(=O)[C@@]1(Sc2ccc(C)cc2)CC(=O)N(C2Cc3ccccc3C2)[C@@H]1c1ccc(CO)cc1`, the z-score was 1.86. Still for that read-out and setting: under `CS(=O)(=O)CCOC(=O)C1=CC(c2ccc(CO)cc2)=CC(C2CC2)N(Cc2sc3ccccc3c2Cl)C=C1C(=O)OCCS(C)(=O)=O` (stereo not drawn) stands 13.8 (active); under `C=CCOC(=O)[C@@H]1[C@H]2C(=O)O[C@H](c3ccccc3)[C@H](c3ccccc3)N2[C@H](c2ccc(OCCOC(=O)[C@@H]3C[C@@H]4C(=O)N[C@@H](CCCC[N+](C)(C)C)C(=O)N4[C@@H]3c3ccc(O)cc3)cc2)[C@@]12C(=O)Nc1ccc(I)cc12`, 0.321.

In the case of `OCCCC1=CC(c2ccc(CN3CCCC3)cc2)N(Cc2cc3c(cc2Br)OCO3)CC1` (stereo not drawn), the z-score was 3.7. Still for that read-out and setting: then `CC(c1ccccc1)C(O)C1C=CC2C(=O)N(C)C(=O)C2N1Nc1ccccc1` (stereo not drawn), with 0.627. Same read-out and setting: under `CC(C)N1C(=O)C[C@@](C(=O)O)(c2ccc([N+](=O)[O-])cc2)[C@H]1c1ccc(CO)cc1` stands 3.45; under `CCCC#C[Si](O[C@H](CC)c1cn([C@H](C)c2ccccc2)nn1)(C(C)C)C(C)C`, 1.01.

Another assay can be described thus: plasmodial surface anion channel blockers, osmotic lysis – cell-based, P. falciparum Indochina, OD700, 2 h, primary screen (AID 1155).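 Note: lysis reports solute entry through the parasite surface anion channel PSAC.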 The note with it: P. falciparum Indochina infected erythrocytes, higher = more signal, called active from +8 up or from −8 down.
`CC1CC/C=C\[C@H]2OC34C=CCN(C(C)C)C(=O)[C@H]3N(CCO)C(=O)[C@@H]4C2C(=O)O1` (stereo partly drawn): the z-score is 0.22. The same measure, in the same setting: then `C=C(/C(=C/C[C@H](OC(=O)c1ccncc1)c1ccc(CO)o1)c1cnc2ccccc2c1)C(C)C`, with 1.37; and `Cc1ccc(F)cc1S(=O)(=O)N[C@@H]1CCN(Cc2ccc(Br)cc2)C1`, with 1.24; and `CN1C2C=C(CCCO)C(C3C(=O)N(C(N)=O)C(=O)C32)C1C1CC1` (stereo not drawn), with -0.0718. Still for that read-out and setting: under `Cc1ccc(S[C@]2(C(=O)O)CC(=O)N(C3CCCCC3)[C@@H]2c2ccc(CO)cc2I)cc1` stands 0.692. Regarding `COCCOC(=O)N1C(=O)[C@@]2(c3cc(C#CC4(O)CCCCCC4)ccc31)[C@H](C(=O)N1CCc3cc(OC)c(OC)cc3C1)[C@H]1C(=O)O[C@H](c3ccccc3)[C@H](c3ccccc3)N1[C@@H]2c1ccc(OCCO)cc1`, the z-score is 2.64. Consider `COC(=O)[C@@]1(Cc2ccc(OC)cc2)[C@H]2c3cc(C(=O)N4CCCC4)n(CCc4c[nH]c5ccc(O)cc45)c3C[C@H]2CN1C(=O)c1ccccc1`, for which the z-score is 0.847. For the compound `CN(C)C(=O)[C@]1(CCC(=O)OC(C)(C)C)N=C(c2ccc(OCCCO)cc2)O[C@@H]1c1ccccc1CN=[N+]=[N-]`, the z-score was 25.2 (active). Still for that read-out and setting: then `CCOC(=O)C1=CC[C@@H](c2ccccc2)N(S(=O)(=O)c2ccc(C)cc2)[C@H]1c1ccccc1`, with 0.945; and `NC(=O)[C@H]1[C@@H]2C(=O)O[C@@H](c3ccccc3)[C@@H](c3ccccc3)N2[C@@H](c2ccc(OCCO)cc2)[C@]12C(=O)Nc1ccc(C#CCCO)cc12`, with 1.05; and `CCCCCCCCCC(O)C1C=CC2C(=O)N(c3ccccc3)C(=O)C2N1Nc1cc(OC)c(OC)c(OC)c1` (stereo not drawn), with 1.84. Take `COc1cc(OC)c(C(O)C2C=CC3C(=O)N(Cc4ccccc4)C(=O)C3N2n2cnnc2)cc1Br` (stereo not drawn): the z-score is -0.731.

Turning to `O=C1O[C@@H](c2ccccc2)[C@@H](c2ccccc2)N2[C@@H](c3ccc(OCCO)cc3)[C@]3(C(=O)Nc4ccc(C#CC5=CCCCC5)cc43)[C@@H](C(=O)NC[C@H](O)c3ccccc3)[C@H]12`, the z-score is 0.982. Still for that read-out and setting: then `CC(C)[Si](C#CCCCC#N)(O[C@H](c1ccccc1)c1cn(Cc2ccccc2)nn1)C(C)C`, with 0.0907; and `CC1=C2[C@@H](CCc3ccccc3)OB(O)C[C@@H]2[C@@H]2C(=O)N(C)C(=O)[C@@H]2C1`, with 0.454. In the case of `COc1ccc([Si](C)(C)[C@H]2[C@H](CC(=O)N(CCO)Cc3ccccc3)O[C@@]3(C(=O)N(C)c4c(Br)cc(C)cc43)[C@@H]2C)cc1`, the z-score was 3.21. With `C=CC[C@@]1(C(=O)NCCCOC)N=C(c2ccc(OCCCO)cc2)O[C@@H]1c1ccccc1N=[N+]=[N-]`, the z-score was 29.4 (active). Turning to `COC(=O)C(CC#Cc1ccc2c(c1)[C@]1(C(=O)N2)[C@H](c2ccc(O)cc2)N2[C@H](c3ccccc3)[C@H](c3ccccc3)OC(=O)[C@H]2[C@@H]1C(=O)NC[C@H](O)c1ccccc1)C(=O)OC`, the z-score is 0.353.

With `COc1ccc([Si](C)(C)[C@H]2[C@H](CC(=O)N3Cc4ccccc4C[C@H]3CO)O[C@@]3(C(=O)N(Cc4ccc(N5CCOC5=O)cc4)c4ccccc43)[C@@H]2C)cc1`, the z-score is 1.85. Consider `COC(=O)c1c(CC[C@@H](CO)NC(=O)N[C@@H](C)Cn2cc(-c3ccccn3)nn2)oc(C(C)=O)c1C(=O)OC`, for which the z-score is -1.15. On the same count and under the same terms, under `COCC(=C=CC[C@H](O)c1ccc(OCCO)cc1)CCO` stands 1.02; under `N[C@@H](Cc1ccccc1)C(=O)NCc1cn(Cc2ccccc2)nn1`, 0.262; under `CCOC(=O)C[C@H]1[C@H](OC(=O)Cc2ccc3c(c2)OCO3)[C@@H](NC(=O)c2ccc3ccccc3n2)c2cc(OCCCO)ccc2N1C(=O)c1ccccc1`, 1.32. Still for that read-out and setting: under `CC(CO)N1C(=O)[C@]2(C)C3C(=O)OCCC/C=C\[C@H]3OC23C=CCN(c2ccc(Cl)cc2)C(=O)[C@@H]13` (stereo partly drawn) stands 0.576. Consider `CC(=O)NCCCC[C@@H]1NC(=O)[C@@H]2C[C@H](C(=O)NCCCCCN)[C@H](c3ccc(O)cc3)N2C1=O`, for which the z-score is 0.374.

Take `COC(=O)[C@@]1(Cc2ccccc2)[C@H]2c3cc(C(=O)N(C)C)n(Cc4ccc(C)o4)c3C[C@H]2CN1C(=O)c1ccccc1`: the z-score was -0.381. Same read-out and setting: then `CCCC[C@@H](O)C1=C(COc2ccccc2)C[C@H]2C(=O)N(Cc3ccccc3)C(=O)[C@H]2[C@H]1CO`, with 1.59. Still for that read-out and setting: then `COC(=O)C1(CC(C)C)C=C2C(=C(c3ccccc3)C(=O)C2C)CN1` (stereo not drawn), with -0.382. The same measure, in the same setting: then `COc1ccc(CCNC(=O)[C@@]2(c3ccc([N+](=O)[O-])cc3)CC(=O)N(C3CCCCC3)[C@@H]2c2ccc(CO)cc2)cc1`, with -0.0966; and `COCCCNC(=O)[C@@]1(Sc2ccc(C)cc2)CC(=O)N(C2Cc3ccccc3C2)[C@@H]1c1ccc(CO)cc1`, with -0.562.

As for `CS(=O)(=O)CCOC(=O)C1=CC(c2ccc(CO)cc2)=CC(C2CC2)N(Cc2sc3ccccc3c2Cl)C=C1C(=O)OCCS(C)(=O)=O` (stereo not drawn), the z-score is 3.35.

On to `C=CCOC(=O)[C@@H]1[C@H]2C(=O)O[C@H](c3ccccc3)[C@H](c3ccccc3)N2[C@H](c2ccc(OCCOC(=O)[C@@H]3C[C@@H]4C(=O)N[C@@H](CCCC[N+](C)(C)C)C(=O)N4[C@@H]3c3ccc(O)cc3)cc2)[C@@]12C(=O)Nc1ccc(I)cc12`, for which the z-score was 1.12.
